In a collection of fitness landscapes (doi:10.1038/s41467-024-54723-y):
The full ranking holds about 18,000 sequences; the median of “TetR repression strength (sort-seq, GFP reporter)” is about 0.23, and the highest 2% start at about 0.68. The full list was thinned out, with the highest values kept by preference.

The sequences below were run against TetR (class B, Tn10) (UniProt P04483) (assay: TetR repression strength (sort-seq, GFP reporter) (relative to tetO2 = 1); higher = stronger repression). Conditions: E. coli.
TetR (class B, Tn10), sequence (P04483 whole entry): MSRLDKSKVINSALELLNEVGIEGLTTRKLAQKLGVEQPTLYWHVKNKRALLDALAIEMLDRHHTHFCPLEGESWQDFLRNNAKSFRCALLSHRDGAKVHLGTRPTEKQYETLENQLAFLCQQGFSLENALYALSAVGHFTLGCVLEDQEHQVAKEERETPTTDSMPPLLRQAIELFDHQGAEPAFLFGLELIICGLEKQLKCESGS
Procedure, shortened: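 Three independent transformations of E. coli SIG10-MAX were made with a low-copy plasmid library randomizing eight operator positions between a constitutive promoter and sfGFP, with constitutive TetR. Following 5 h at 37 °C in LB plus 50 µg/mL chloramphenicol, 10^6 cells went through FACS into 13 fluorescence bins, and each bin was sequenced by Illumina. Repression strength was defined as the top bin index plus one minus the read-weighted mean bin, divided by the unaltered operator's value. Averages included only members reaching ≥30 reads in all replicates with a CV ≤0.5.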

Sequence | TetR repression strength
TCCCAGGCAGTCGGTGAGA | 0.213
TCCCTGAGAGTGATCGAGA | 0.0416
TCCCGGACAGTAACGGAGA | 0.312
TCCCGGAGAGTTGAGGAGA | 0.193
TCCCGTGGAGTTTCTGAGA | 0.0476
TCCCCCACAGTGAGGGAGA | 0.311
TCCCGTGGAGTCGTGGAGA | 0.209
TCCCTAACAGTCGGCGAGA | 0.163
TCCCTTGTAGTCTTGGAGA | 0.287
TCCCTGTCAGTCATAGAGA | 0.617
TCCCTATTAGTTTGCGAGA | 0.417
TCCCTCTCAGTTCGTGAGA | 0.181
TCCCTAAAAGTGGGAGAGA | 0.203
TCCCTAGAAGTTGCGGAGA | 1.2
TCCCATCGAGTCGGTGAGA | 0.179
TCCCGCCAAGTAAAAGAGA | 0.298
TCCCTTAAAGTCTACGAGA | 0.771
TCCCAAGGAGTGGGCGAGA | 0.231
TCCCTGAGAGTGCTGGAGA | 0.564
TCCCCTTCAGTACGAGAGA | 0.251
TCCCGCTAAGTTAGGGAGA | 0.286
TCCCCTGGAGTTTGGGAGA | 0.286
TCCCTATGAGTTCCCGAGA | 0.289
TCCCCTTAAGTACAGGAGA | 0.72
TCCCAGACAGTGCGAGAGA | 0.219
TCCCCTGAAGTGGCAGAGA | 0.204

Sequence | TetR repression strength
TCCCTACTAGTCCTCGAGA | 1.12
TCCCGATGAGTCAGGGAGA | 0.174
TCCCGGTAAGTGGGTGAGA | 0.141
TCCCTGCGAGTCGGTGAGA | 0.245
TCCCTATCAGTCACCGAGA | 0.789
TCCCGTCAAGTACGCGAGA | 0.196
TCCCCTTGAGTGTAAGAGA | 0.558
TCCCGGATAGTACTAGAGA | 0.291
TCCCATGGAGTTGGTGAGA | 0.227
TCCCCTTGAGTATGCGAGA | 1.05
TCCCAAGAAGTGAAAGAGA | 0.2
TCCCTATCAGTGCGAGAGA | 0.452
TCCCTATAAGTCAGTGAGA | 0.427
TCCCTATCAGTAACAGAGA | 0.539
TCCCTGGAAGTGCAAGAGA | 0.431
TCCCACCAAGTACAGGAGA | 0.186
TCCCGGTTAGTTGAGGAGA | 0.12
TCCCAACAAGTCGCAGAGA | 0.281
TCCCCACTAGTCCGTGAGA | 0.279
TCCCGTCAAGTACCCGAGA | 0.325
TCCCTGGCAGTAGGGGAGA | 0.185
TCCCCGTAAGTACAGGAGA | 0.368
TCCCAGCGAGTTACAGAGA | 0.238
TCCCTCAGAGTGATAGAGA | 0.342
TCCCTCCAAGTGGGAGAGA | 0.14
TCCCTTCAAGTGTAAGAGA | 0.158

Sequence | TetR repression strength
TCCCGTGTAGTAAGTGAGA | 0.313
TCCCTATCAGTCCCAGAGA | 1.18
TCCCTATCAGTGGGCGAGA | 0.541
TCCCATTCAGTCCGCGAGA | 0.259
TCCCATGCAGTGCACGAGA | 0.17
TCCCGTCGAGTGTCAGAGA | 0.263
TCCCCGAAAGTGACCGAGA | 1.21
TCCCGTTTAGTCGCGGAGA | 0.215
TCCCTTTCAGTAGAGGAGA | 1.01
TCCCTGTTAGTGGTCGAGA | 0.187
TCCCCGAGAGTTGGGGAGA | 0.104
TCCCTTTCAGTATGGGAGA | 0.422
TCCCGGCGAGTGGTAGAGA | 0.306
TCCCCATGAGTCGTCGAGA | 0.214
TCCCAGGCAGTGTGTGAGA | 0.207
TCCCGGGCAGTGAAGGAGA | 0.251
TCCCCTTAAGTCGAGGAGA | 0.157
TCCCCGCAAGTACACGAGA | 0.292
TCCCTGTTAGTTTGAGAGA | 0.856
TCCCATGGAGTTTGGGAGA | 0.201
TCCCTGATAGTTGGCGAGA | 0.317
TCCCCAAAAGTCATGGAGA | 0
TCCCCTCGAGTGATTGAGA | 0.244
TCCCTGGCAGTTAGGGAGA | 0.365
TCCCTATCAGTGAGAGAGA | 0.948
TCCCTATGAGTGCTTGAGA | 0.335

Sequence | TetR repression strength
TCCCTCGGAGTCTGAGAGA | 1.02
TCCCTAACAGTGACAGAGA | 0.559
TCCCTTATAGTCGCGGAGA | 0.142
TCCCGACCAGTGCGGGAGA | 0.222
TCCCTTAGAGTCTATGAGA | 0.159
TCCCTAGTAGTACGAGAGA | 1.22
TCCCCACCAGTGGCGGAGA | 0.231
TCCCGTGCAGTGATAGAGA | 0.647
TCCCCCTGAGTCATTGAGA | 0.526
TCCCAGACAGTACTCGAGA | 0.444
TCCCGAGCAGTGAGAGAGA | 0.689
TCCCACAGAGTAATGGAGA | 0.108
TCCCGGCTAGTAGTTGAGA | 0.295
TCCCTGTTAGTTTGTGAGA | 0.4
TCCCTTACAGTAGCGGAGA | 0.0543
TCCCGGTCAGTCTGCGAGA | 0.194
TCCCTAGGAGTAACGGAGA | 0.183
TCCCGTTCAGTGATAGAGA | 0.819
TCCCGGAGAGTGCTGGAGA | 1.07
TCCCGTCGAGTTTGTGAGA | 0.772
TCCCCTGGAGTAGGCGAGA | 0.0907
TCCCATCCAGTCAATGAGA | 0.0518
TCCCTTGCAGTACATGAGA | 0.298
TCCCTATAAGTTGTGGAGA | 0.201
TCCCGGCTAGTCACTGAGA | 0.256
TCCCGTGTAGTGTTAGAGA | 0.24

Sequence | TetR repression strength
TCCCGGGTAGTGGTGGAGA | 0.277
TCCCAAATAGTGGGGGAGA | 1.1
TCCCAATCAGTGGTAGAGA | 0.521
TCCCCCACAGTTATAGAGA | 0.524
TCCCTTTAAGTTGACGAGA | 0.338
TCCCAGTGAGTTCGCGAGA | 0.402
TCCCGGATAGTATCAGAGA | 0.893
TCCCTACAAGTGGATGAGA | 0.221
TCCCGAGTAGTTAACGAGA | 0.857
TCCCCAGCAGTGAGTGAGA | 0.167
TCCCACAAAGTGGCGGAGA | 0.306
TCCCCGTTAGTTAAGGAGA | 0.149
TCCCAACAAGTGTTCGAGA | 0.0254
TCCCTTCAAGTTTGAGAGA | 0.185
TCCCCAGCAGTTTCCGAGA | 0.275
TCCCGTTCAGTTCCTGAGA | 0.705
TCCCGGGAAGTATTCGAGA | 0.391
TCCCGATGAGTGTGGGAGA | 0.221
TCCCGTGCAGTAAACGAGA | 0.326
TCCCGAGCAGTGAAAGAGA | 0.755
TCCCGGGTAGTGACGGAGA | 0.181
TCCCGGGGAGTGCAGGAGA | 0.176
TCCCAGGGAGTGCCGGAGA | 0.19
TCCCATGGAGTGATAGAGA | 0.548
TCCCTCTTAGTGTGGGAGA | 0.0777
TCCCTCACAGTGTGGGAGA | 1.22

Sequence | TetR repression strength
TCCCGCTAAGTTCCTGAGA | 0.792
TCCCGAGAAGTCCGAGAGA | 0.474
TCCCTCAGAGTTGGTGAGA | 1.2
TCCCGGCGAGTAGAAGAGA | 0.418
TCCCAGTAAGTCCGGGAGA | 0.157
TCCCGATAAGTAGCTGAGA | 0.921
TCCCCTAGAGTCCGCGAGA | 0.332
TCCCTTATAGTATCAGAGA | 0.186
TCCCTAGCAGTTGAGGAGA | 0.0558
TCCCGATAAGTCAGTGAGA | 0.747
TCCCAATTAGTTTGAGAGA | 0.313
TCCCGTGGAGTGGCCGAGA | 0.159
TCCCTATAAGTTATTGAGA | 0.433
TCCCTAGCAGTGATCGAGA | 0.659
TCCCTGTGAGTGAGAGAGA | 0.407
TCCCTATGAGTTGAAGAGA | 0.326
TCCCGTGGAGTGTTGGAGA | 0.325
TCCCGGGAAGTCTGGGAGA | 1.24
TCCCGGGGAGTTGTGGAGA | 0.215
TCCCATCTAGTATCTGAGA | 0.199
TCCCAGGGAGTAGCGGAGA | 0.159
TCCCGGTTAGTTCGAGAGA | 0.0821
TCCCTGCAAGTCTAGGAGA | 0.171
TCCCGCGAAGTTGTTGAGA | 0.112
TCCCTGATAGTCGAAGAGA | 1.14
TCCCACGAAGTAGGGGAGA | 0.104

Sequence | TetR repression strength
TCCCCGAAAGTGGTTGAGA | 0.272
TCCCGTGGAGTGCACGAGA | 0.315
TCCCTTTGAGTGAATGAGA | 0.472
TCCCGGTAAGTAACGGAGA | 0.201
TCCCCACTAGTAAAAGAGA | 0.303
TCCCCACCAGTGGATGAGA | 1.05
TCCCATCTAGTTGGCGAGA | 0.829
TCCCGTTCAGTTTGTGAGA | 0.145
TCCCGGGAAGTTACGGAGA | 0.707
TCCCTGTCAGTTGGCGAGA | 0.874
TCCCCTTTAGTTCGGGAGA | 0.339
TCCCACAAAGTCAGTGAGA | 0.0709
TCCCCCATAGTCGACGAGA | 0.825
TCCCCTTGAGTGGACGAGA | 0.325
TCCCTAATAGTGATAGAGA | 0.614
TCCCCGAGAGTGAGGGAGA | 0.129
TCCCACGGAGTTACGGAGA | 0.224
TCCCTATCAGTGCTCGAGA | 0.993
TCCCCCTAAGTTATAGAGA | 0.525
TCCCGTCTAGTGTGTGAGA | 0.237
TCCCCTGTAGTGATAGAGA | 0.387
TCCCGGTCAGTGACAGAGA | 0.666
TCCCAGCGAGTATGAGAGA | 0.0754
TCCCGCCCAGTAGGGGAGA | 0.163
TCCCTATGAGTGGGCGAGA | 0.164
TCCCGAGAAGTCGCGGAGA | 0.0355

Sequence | TetR repression strength
TCCCGGGAAGTGTGTGAGA | 0.177
TCCCGAGCAGTTAGAGAGA | 0.202
TCCCACGCAGTAGGTGAGA | 0.138
TCCCCTCTAGTGGCCGAGA | 0.17
TCCCGGCGAGTCGTTGAGA | 0.801
TCCCTATCAGTTATCGAGA | 0.859
TCCCGGACAGTCGACGAGA | 0.0556
TCCCTAAGAGTTGGTGAGA | 0.137
TCCCTCTCAGTTGATGAGA | 0.736
TCCCACCGAGTGATAGAGA | 1.21
TCCCCGGCAGTCTGGGAGA | 0.271
TCCCGTTCAGTCTCAGAGA | 0.307
TCCCGCTGAGTGTCAGAGA | 1.09
TCCCGGGCAGTCCGCGAGA | 0.163
TCCCGCTGAGTCGGCGAGA | 0.15
TCCCGACGAGTAGCAGAGA | 0.486
TCCCTATCAGTTACAGAGA | 0.707
TCCCTAACAGTGTTCGAGA | 0.305
TCCCGAGAAGTGAAAGAGA | 0.0859
TCCCCAGCAGTGATGGAGA | 0.2
TCCCGTTCAGTGCGAGAGA | 0.0532
TCCCGGTCAGTTCCTGAGA | 0.26
